Source: PubChem (several laboratories)
This is a sample that favours compounds with a hit; in the whole collection about 6.9% have one here.
FXIIa inh mix – factor XIIa (human) inhibition, mixture screen | P00748 | purified FXIIa, fluorogenic substrate, pooled mixtures | inhibition, % at 5 µM | 62,000 compounds, 0.2% hits | AID 684;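 further: 0% = enzyme without compound and 100% = no enzyme blank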
Target sequence (P00748 20-372 limits assumed): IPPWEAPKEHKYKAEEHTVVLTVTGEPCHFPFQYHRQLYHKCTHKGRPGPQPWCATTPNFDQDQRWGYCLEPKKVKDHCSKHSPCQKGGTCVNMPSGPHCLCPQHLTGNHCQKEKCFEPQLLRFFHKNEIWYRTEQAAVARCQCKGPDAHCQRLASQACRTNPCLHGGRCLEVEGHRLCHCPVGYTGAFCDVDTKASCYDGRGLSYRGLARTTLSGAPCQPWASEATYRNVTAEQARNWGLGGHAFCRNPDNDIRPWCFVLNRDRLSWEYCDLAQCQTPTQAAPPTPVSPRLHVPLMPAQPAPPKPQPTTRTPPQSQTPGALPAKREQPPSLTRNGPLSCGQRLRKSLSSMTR
Target sequence (P00748 373-615 limits assumed): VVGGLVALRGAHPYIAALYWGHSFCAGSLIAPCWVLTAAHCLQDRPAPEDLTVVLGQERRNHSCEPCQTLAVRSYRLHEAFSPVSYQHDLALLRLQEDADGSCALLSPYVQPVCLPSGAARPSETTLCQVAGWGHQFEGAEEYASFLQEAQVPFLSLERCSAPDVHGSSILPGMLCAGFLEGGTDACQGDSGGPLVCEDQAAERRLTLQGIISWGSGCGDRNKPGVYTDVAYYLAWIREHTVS
M1 agonist – activates the M1 muscarinic receptor; AID 626; CHO-M1 cells, Fluo-4 calcium fluorescence, agonist mode; hits give high values; B-score at 10 µM; 64,000 compounds, 3% hits;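 active means fluorescence rise, raw or as B-score row- and column-corrected plate score, outside the 99.7% band of its plate's samples, either direction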
JNK3 inh – JNK3 (human) kinase inhibition; P53779; purified JNK3 kinase activity, HTS; inhibition, % at 8 µM; 60,000 compounds, 0.61% hits; AID 746; in the data active means inhibition above about 17%;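 further: 0% = DMSO and 100% = reference inhibitor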
FXIa inh mix – inhibitors of human coagulation factor XIa, pooled mixtures. purified FXIa, fluorogenic substrate. inhibition, % at 5 µM. 62,000 compounds, 0.19% hits. AID 680;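 further: each value is inhibition by a whole ten-compound pool holding the compound; 0% = enzyme with no mixture and 100% = wells lacking enzyme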
Her2 expr inh – lowers expression of human Her2 kinase. P04626. SKBR-3 HER2 protein level, AlphaScreen, 18-24 h; hits give low values. HER2 level % of control, % at 10 µM. 65,000 compounds, 0.69% hits. AID 645;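 active means HER2 level under 5% of the carrier-only control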;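 further: 100% = DMSO carrier and 0% = 500 nM PU-H71 HSP90 inhibitor; lower value means stronger loss of Her2 protein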
M1 antag – M1 muscarinic receptor (rat) antagonism; P08482; CHO-M1 cells, Fluo-4 calcium, ACh EC80 antagonist mode; hits give low values; B-score at 10 µM; 64,000 compounds, 3.4% hits; AID 628;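 active means calcium fluorescence response, raw or row-and-column corrected B-score, differing from the plate sample mean either way at a set confidence level, mostly lower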
M1 antag conf – confirmation of rat M1 muscarinic receptor antagonists. shares compounds with M1 antag. calcium response (max-min fluorescence) at 10 µM. 1,700 compounds, 43% hits. CHO-M1 cells, Fluo-4 calcium, ACh EC80 antagonism; hits give low values;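 active means calcium response below the same-plate mean of wells given acetylcholine alone at its 80%-effect dose, minus 3 SD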;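 further: raw fluorescence intensity difference in arbitrary instrument units and not normalized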
mGluR4 antag – mGluR4 (human) activity, M1 antagonist secondary assay; 1,700 compounds, 0.9% hits; CHO-mGluR4 calcium flux, Fluo-4 fluorescence, glutamate EC80; hits give low values; shares compounds with M1 antag; AID 678; fluorescence response (max-min) at 10 µM;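 active means fluorescence response below the plate's average for near-maximal glutamate wells, less 3 SD of those wells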;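 further: raw unnormalized fluorescence span taken in the window right after glutamate addition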
* = called active by the depositor; x = no result shown. Unless noted, no stated cut-off is given here; in the data, active means inhibition above about 20% (passing the limit was not always enough); inactive means the rest.

SMILES | FXIIa inh mix | M1 agonist | JNK3 inh | FXIa inh mix | Her2 expr inh | M1 antag | M1 antag conf | mGluR4 antag
COc1ccc(CCn2nnnc2C(c2ccc(Cl)cc2)N2CCN(C)CC2)cc1OC (stereo not given) | 5 | 0.047 | 3 | 2 | 86 | -3.1* | 630 | 258
COc1ccc(N(CC(=O)N2CCCCC2)S(=O)(=O)c2ccccc2)c(OC)c1 | -1 | -0.75 | 3 | 4 | 90 | -0.12 | x | x
O=C(NCc1ccncc1)c1cccc(Cn2cc(Br)cn2)c1 | 5 | -1.2 | -14 | 8 | 87 | -10* | 88* | 205
O=C(c1cc2nc(-c3ccccc3)cc(C(F)(F)F)n2n1)N1CCCC1 | 4 | -0.041 | x | 6 | 110 | -0.16 | x | x
CCCCCCC1/C(=N/O)CCC1C(=O)OC (stereo not given) | -4 | -0.19 | -1 | -4 | 94 | 0.11 | x | x
Cc1nccn1CCc1n[nH]c(=S)n1Cc1ccccc1 | 5 | 1 | -3 | 1 | 69 | -9.5* | 314* | 233
O=C(Nc1cccc(S(=O)(=O)C(F)F)c1)c1ccc(Cl)c(S(=O)(=O)N2CCOCC2)c1 | 1 | 1 | 0 | -4 | 43 | -2.2* | 588 | 104*
CCN(CC)C(=O)CC(c1ccc(F)cc1)c1ccco1 (stereo not given) | 1 | 0 | -4 | 11 | 89 | -0.034 | x | x
COc1ccccc1-c1cc(C(=O)NCc2cccs2)no1 | 4 | -0.33 | 3 | 4 | 72 | -0.19 | x | x
O=C(OCCCN1CCCC1)C1(c2ccccc2)CCCC1 | 6 | 0.039 | -5 | 2 | 112 | -18* | 27* | 261
Cc1ccc2c(c1)NC(=O)C(CC(=O)NCCN(CC(C)C)CC(C)C)O2 (stereo not given) | 16 | 0.82 | -4 | -7 | 78 | -5.6* | 305* | 248
Cn1c(Cn2nnc3ccccc32)nnc1SCC(N)=O | 8 | 0.15 | 2 | 7 | 106 | 0.37 | x | x
CCC(c1nnnn1Cc1ccco1)N(Cc1ccccc1OC)Cc1cc2cc(C)ccc2[nH]c1=O (stereo not given) | -15 | 0.65 | -2 | 4 | 50 | -2.2* | 590 | 201
CCCNS(=O)(=O)c1ccc(CCC(=O)N2CCC(C)CC2)cc1 | 3 | 0.04 | x | -4 | 83 | -2* | 643 | 253
CCOC(=O)C1=C(C)NC2=C(C(=O)CCC2)C1c1ccc(N(C)C)cc1 (stereo not given) | 7 | 0.77 | -5 | -5 | 82 | -4.3* | 350* | 272
CC1CCN(Cc2ccc(NC(=O)C3CCN(c4nnc(-n5cccc5)s4)CC3)cc2)CC1 | 14 | -0.72 | -6 | 9 | 84 | -13* | 15* | 220
O=C(c1cccc(S(=O)(=O)NCCOc2ccccc2)c1)N1CCN(c2ncccn2)CC1 | 9 | 1.4 | 7 | 4 | 100 | 0.42 | x | x
O=c1c2c3c(sc2nc2n1CCCCC2)CCCCC3 | 1 | -1.2 | 2 | 1 | 144 | -3.1* | 273* | 220
O=c1c2c3c(sc2nc2n1CCCCC2)CCCC3 | 2 | x | 10 | 2 | 67 | x | x | x
O=C(NCc1ccco1)C1c2ccccc2Oc2ccccc21 | 4 | -0.45 | 4 | -7 | 88 | -5.4* | 556 | 210
CCOC(=O)N1CCN(C(=O)C2CCC(CNS(=O)(=O)c3ccc(Cl)cc3)CC2)CC1 (stereo not given) | 6 | 0.22 | -5 | 2 | 116 | -2.9* | 543 | 274
CCN(CC)S(=O)(=O)c1cccc(C(=O)OCc2cc(=O)n3nc(C)sc3n2)c1 | 2 | -0.085 | -3 | 3 | 81 | -0.019 | x | x
CC(C)(C)c1ccccc1OCCN1CCCC1 | 9 | 0.12 | -4 | -21 | 82 | -11* | 176* | 209
COc1ccccc1CNc1ccc(N2CCCCC2)cc1 | -17 | -0.0024 | -3 | 5 | 96 | -4.4* | 318* | 244
Cc1ccc(C)n1-n1c(C)nc2sc3c(c2c1=O)CCCCC3 | 6 | -0.5 | -1 | 9 | 180 | -5.6* | 325* | 247
SMILES | FXIIa inh mix | M1 agonist | JNK3 inh | FXIa inh mix | Her2 expr inh | M1 antag | M1 antag conf | mGluR4 antag
COC(=O)c1ccccc1NC(=O)NCc1ccccn1 | -20 | -0.23 | -3 | 3 | 87 | -0.012 | x | x
Cc1ccc(Cn2c(SCCN3CCOCC3)nc3c2c(=O)n(C)c(=O)n3C)cc1 | 11 | 0.22 | x | -2 | 139 | -0.46 | x | x
Cc1oc(-c2cccc(Cl)c2)nc1CN1CCCC(C(=O)NC(C)c2ccc3c(c2)OCCO3)C1 (stereo not given) | 6 | 1.3 | -2 | 8 | 71 | -0.94* | 509 | 244
COc1ccc(Cc2nc3ccc(S(N)(=O)=O)cc3[nH]2)cc1OC | 3 | 0.42 | 7 | 12 | 53 | -2.9* | 580 | 225
O=C(CN1C(=O)c2ccccc2S1(=O)=O)Nc1cccnc1 | x | 0.49 | -4 | x | 72 | -0.015 | x | x
C=CCNC1=C(Cl)C(=O)N(c2ccccc2Cl)C1=O | 4 | -1.3 | 5 | 4 | 81 | -0.02 | x | x
O=C(O)c1ccc2[nH]c3c(c2c1)CSCC3 | x | 0.068 | 1 | x | 100 | 0.019 | x | x
CC(C)(C)NC(=O)Cn1c(=O)oc2cc(S(=O)(=O)N3CCc4ccccc43)ccc21 | 6 | -0.089 | -6 | 5 | 100 | -2.4* | 588 | 245
OC(CNCC(c1ccco1)N1CCCCC1)c1ccccc1 (stereo not given) | 12 | 0.8 | 1 | 16 | 109 | 0.65 | x | x
Cc1nc2sc(C(c3ccc(Cl)cc3)N3CCN(c4ccccc4F)CC3)c(O)n2n1 (stereo not given) | 0 | -0.019 | 4 | 2 | 117 | -0.89 | x | x
CC(=O)Nc1ccc(S(=O)(=O)N(Cc2ccco2)CC2CCCO2)cc1 (stereo not given) | 8 | -0.1 | 5 | -1 | 86 | -0.014 | x | x
CN1CCN(/C=C2\SC(=S)NC2=O)CC1 | 8 | -0.84 | 1 | 3 | 103 | 0.32 | x | x
CN1CCN(c2ccc(NC(=O)c3cccc(OCc4ccccc4)c3)cc2)CC1 | 11 | -0.55 | -5 | 3 | 79 | -5.3* | 304* | 245
CN1CCN(CCCNC(=O)Cn2ncc3c4ccccc4n(C)c3c2=O)CC1 | -19 | 1.2 | -2 | -1 | 105 | 0.014 | x | x
C=CCn1c(SCCN2CCCCC2)nc2c1c(=O)[nH]c(=O)n2C | 2 | 0.032 | 5 | 7 | 79 | -2.7* | 468 | 203
Cc1cccc(CS(=O)(=O)Cc2ccc(C(=O)NCc3cccnc3)o2)c1 | 2 | -0.008 | 3 | -2 | 98 | -18* | 625 | 245
COc1ccccc1NC(=O)c1ccc(NC(=O)CSc2nnnn2C)cc1 | 7 | 0.14 | 1 | 0 | 142 | -0.37 | x | x
Cc1ccc(C)c(OCCCC(=O)O)c1 | 2 | 0.07 | 4 | 11 | 108 | 1.6 | x | x
CC(=O)Nc1ccc(S(=O)(=O)N2CCN(C34CC5CC(CC(C5)C3)C4)CC2)cc1 | 0 | -0.69 | -7 | 3 | 64 | -3.1* | 550 | 223
